Only a selection was taken, and hits are over-represented in it overall.
nsP2pro primary – blocks chikungunya virus nsP2 protease peptide cleavage; Q8JUX6; FRET peptide cleavage, nsP2pro, fluorescence 1 h; Potency, µM (titrated, usually from 24.9 µM), for inactives: top-dose activity change, negative = inhibition, most hits filed as inhibitors; 1.1% of 31,000 active; AID 1964107; further: nearly all actives have a fitted effect of over 60% in size
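Recombinant nsP2pro (150 nM) was preincubated with compound 15 min at room temperature in 10 mM Tris-HCl pH 8.0, 0.01% Tween 20. Peptide 2 FRET substrate (2.5 uM) was then added and fluorescence read after 1 h. Seven-point series, up to 25 uM.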
nsP2 cell sec – cell-based CHIKV nsP2 protease inhibition, secondary | shares compounds with nsP2pro primary | cell-based CHIKV nsP2 protease reporter assay | Potency, µM (highest dose often 51.1 µM), for the others: top-dose activity change, negative = inhibition, usual class: inhibitors | 10% of 450 active | AID 1964100; further: nearly all actives have a fitted effect of over 70% in size
NSP2 full ctr – selectivity test for CHIKV nsP2 protease inhibitors: full-length NSP2; shares compounds with nsP2pro primary; Full-length CHIKV NSP2 protease enzymatic counterscreen; Potency, µM (doses to about 50.7 µM), for inactives: at the highest dose activity change, negative = inhibition, hits mostly inhibitors; 39% of 410 active; AID 1964101; further: nearly all actives have a fitted effect of over 65% in size
Furin counter – human furin inhibition, counterscreen for nsP2pro inhibitors; 6% of 410 active; shares compounds with nsP2pro primary; AID 1964102; Recombinant human furin enzymatic counterscreen, fluorogenic substrate; Potency, µM (doses to about 50.6 µM), for inactives: at the highest dose activity change, negative = inhibition, actives largely listed as inhibitors
NS23 peptide cs – selectivity test for CHIKV nsP2 protease inhibitors: endogenous NS2/3 peptide. shares compounds with nsP2pro primary. Purified CHIKV nsP2 protease, endogenous NS2/3 peptide cleavage. Potency, µM (doses to about 51 µM), for inactives: at the top dose activity change, negative = inhibition, usual class: inhibitors. 34% of 410 active. AID 1964103; further: nearly all actives have a fitted effect of over 55% in size
Papain cs – selectivity counter-screen for CHIKV nsP2 protease inhibitors: papain. shares compounds with nsP2pro primary. purified papain protease activity, enzymatic inhibition. Potency, µM (series often up to 51 µM), for inactives: at the top dose activity change, negative = inhibition, most hits filed as inhibitors. 5% of 410 active
Target sequence (P00784 whole entry, looked up): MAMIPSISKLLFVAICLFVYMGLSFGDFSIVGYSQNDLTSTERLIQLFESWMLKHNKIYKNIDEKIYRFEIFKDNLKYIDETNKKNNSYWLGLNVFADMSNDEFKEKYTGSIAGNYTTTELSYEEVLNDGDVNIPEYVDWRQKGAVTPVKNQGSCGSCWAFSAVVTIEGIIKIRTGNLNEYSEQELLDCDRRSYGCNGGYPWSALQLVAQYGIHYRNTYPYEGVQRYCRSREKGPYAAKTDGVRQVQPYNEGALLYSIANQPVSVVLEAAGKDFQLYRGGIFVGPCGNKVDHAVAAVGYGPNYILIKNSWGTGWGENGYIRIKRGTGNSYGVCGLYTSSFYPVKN
nsP2pro confirm – confirmation of CHIKV nsP2 protease inhibitors; Potency, µM (series often up to 25.5 µM), for inactives: at the highest dose activity change, negative = inhibition, hits mostly inhibitors; 43% of 410 active; CHIKV nsP2 protease enzymatic activity, qHTS; shares compounds with nsP2pro primary; further: nearly all actives have a fitted effect of over 75% in size
HCV NS3 counter – inhibits HCV NS3/4A protease in an nsP2pro selectivity counterscreen; Potency, µM (titrated, usually from 50.9 µM), usual class: inhibitors; AID 1964106; HCV NS3/4A protease biochemical counterscreen; 20% of 410 active; shares compounds with nsP2pro primary; further: nearly all actives have a fitted effect of over 55% in size
Starred values were filed as active, the others as inactive; i = inactive; ? = inconclusive; · = no result given; [ ] = dose if it differs, or a comment. The call rests on the fitted dose curve. On the % scale 0 is the no-effect control and ±100 the full control effect; potency means the concentration at half of the fitted maximal effect.

SMILES	nsP2pro primary	others
N#Cc1cccc(CN2CCC(N(Cc3cccnc3)C(=O)Nc3ccccc3-c3ccccc3)CC2)c1	34%
Cc1cc(C)nc(NC(=S)N2CCN(c3ccc(Cl)c(Cl)c3Cl)CC2)c1	i
CC1=CC(=O)C[C@H]2[C@@H]1CC[C@@H](C)[C@]21CO[C@H](c2ccoc2)C1=O	?	nsP2 cell sec=1%[33.5 µM];NSP2 full ctr=-21%[33.5 µM];Furin counter=6%[33.5 µM];NS23 peptide cs=i;Papain cs=-5%[33.5 µM];nsP2pro confirm=10%[16.7 µM];HCV NS3 counter=i
O=C(Nc1ccc(Cl)c(-c2nc3cc(Cl)ccc3o2)c1)c1cc([N+](=O)[O-])ccc1N1CCOCC1	-12%
O=C1Nc2ccccc2CC12CCN2Cc1ccc(OC(F)(F)F)cc1 (centres undefined)	2%
CC(C)(C)OC(=O)N1CCN(c2ccc(NCc3occc3-c3ccc(C#N)cc3)cc2)CC1	i
CCOc1ccc(CCNC(=O)c2cc3cnccc3n2Cc2cccc(C)c2)cc1OCC	i
Cc1c(P(=S)(c2ccccc2)c2ccccc2)[n+]2ccccc2n1CCCCCc1ccccc1	1%
O=C(Cc1ccccc1)Nc1nnc(CCSCCc2nnc(NC(=O)Cc3ccccc3)s2)s1	-4%
CC/C(C)=C/C(=O)OC1C(OC2(C)CCC3C(C4C(C)CCC42)C3(C)C)OC(C)C(O)C1O (centres undefined)	?	nsP2 cell sec=?;NSP2 full ctr=5%[17.3 µM];Furin counter=-17%[17.3 µM];NS23 peptide cs=-2%[17.2 µM];Papain cs=?;nsP2pro confirm=-10%[8.62 µM];HCV NS3 counter=i
CC1=C(C(=O)OC(C)C)C(c2ccccc2Cl)CC(=O)N1Cc1c(F)cccc1F (centres undefined)	2%
O=C(O)[C@@H](O)[C@H](O)[C@H](O)[C@@H](O)C(=O)O	-2%
O=C(C1CC1)N1CCC(C(=O)N2CC(Oc3ccc4c(c3)OCO4)C2)CC1	7.9µM*	nsP2 cell sec=7%;NSP2 full ctr=13µM*;Furin counter=-9%;NS23 peptide cs=?;Papain cs=-2%;nsP2pro confirm=8µM*;HCV NS3 counter=7.3µM*
C[C@]12CC[C@H]3[C@@H]([C@H](O)CC4=CC(=O)CC[C@@]43C)[C@@H]1CC[C@@H]2O	3%
Cc1ccc(OCCn2c(CCNC(=O)c3ccccn3)nc3ccccc32)cc1	-3%
CCN(Cc1sccc1C)c1ncnc2ccc(-c3ccc4c(c3)OCO4)cc12	i
CC(C)(C)OC(=O)N1CCN(c2ccc(NCc3coc(-c4ccc(C#N)cc4)c3)cc2)CC1	10µM*	nsP2 cell sec=?;NSP2 full ctr=-27%;Furin counter=-4%;NS23 peptide cs=-12%;Papain cs=-9%;nsP2pro confirm=9%;HCV NS3 counter=?
COC(=O)CCNC(=O)C1CN(S(=O)(=O)c2cccs2)CC12CCCCC2 (centres undefined)	-5%
O=C(C1CCOCC1)N1CCC(c2nc(C3CCOCC3)no2)CC1	i
CCN(CC)C(=O)C(c1ccccc1)N1CCN(c2ccc(NC(=O)c3ccccc3-c3cccnc3)cc2F)CC1 (centres undefined)	1%
O=C(Nc1ccc(Cl)c(Cl)c1)Nc1ncc(-c2ccncc2)s1	-1%
Cc1nnc(Nc2sc3c(c2-c2nc4ccccc4s2)CCNC3)o1	-17%
Cc1oc(-c2ccccc2)nc1CCOc1ccc(CC2C(=O)NOC2=O)cc1 (centres undefined)	-18%
CN(C)Cc1nnc(C2CC(NC(=O)Cc3c(F)cccc3Cl)C2)n1C (centres undefined)	-8%
COc1cccc(CNC(=O)[C@@H]2C[C@@H](O)CN2C2CCN(C(=O)c3ccc4ccccc4n3)CC2)c1	-6%
SMILES	nsP2pro primary	others
CCOc1cc(=O)n2c(c1C(=O)NC1CCCC1)CCCCC2	i
Cc1cccc(N2CCN(c3ccc(NC(=O)c4ccccc4)cc3C(=O)O)CC2C)c1 (centres undefined)	?	nsP2 cell sec=9%;NSP2 full ctr=6.5µM*;Furin counter=?;NS23 peptide cs=16µM*;Papain cs=21%;nsP2pro confirm=8µM*;HCV NS3 counter=3.7µM*
Cc1nc(-c2ccccc2Br)cc([C@H]2CN3CC[C@H]2C[C@@H]3CNC(=O)NC2CCCCC2)n1	5µM*	nsP2 cell sec=-3%;NSP2 full ctr=?;Furin counter=?;NS23 peptide cs=16µM*;Papain cs=0%;nsP2pro confirm=8µM*;HCV NS3 counter=13µM*
N#Cc1ccc(-c2ccc(CNc3ccc(N4CCC(C(F)(F)F)CC4)cc3)o2)cc1	2.8µM*	nsP2 cell sec=-13%;NSP2 full ctr=?;Furin counter=-4%;NS23 peptide cs=-15%;Papain cs=-22%;nsP2pro confirm=?;HCV NS3 counter=?
COc1c(F)cccc1CN1CCOc2cc([S+](N)(=O)[O-])ccc2C1	3%[39.2 µM]
O=C1c2ccccc2C(=O)c2oc(-c3cccnc3)nc21	3.1µM*	nsP2 cell sec=?;NSP2 full ctr=-24%;Furin counter=-5%;NS23 peptide cs=?;Papain cs=-10%;nsP2pro confirm=?;HCV NS3 counter=i
CCCCS(=O)(=O)N1CCC(F)(c2nc(-c3ccccc3)no2)CC1	0%
O=C(Nc1cccnc1)c1ccco1	2%
COc1cc(O)c([C@H](CC(=O)N2CC(C)CC(C)C2)c2ccc3c(c2)OCO3)c(OC)c1 (some centres undefined)	-11%[39.2 µM]
CCCNC(=O)N[C@@H]1CCC[C@@H](C(=O)N(CC)CC)CC(=O)N(C)C1	5.6µM*	nsP2 cell sec=9%;NSP2 full ctr=24µM*;Furin counter=?;NS23 peptide cs=17µM*;Papain cs=-3%;nsP2pro confirm=8.2µM*;HCV NS3 counter=?
C[C@]12C[C@@H]3S[C@H]3C[C@@H]1CC[C@H]1[C@H]3CC[C@@H](O)[C@@]3(C)CC[C@@H]12	1%
COc1ccc(N2CCN(C(=O)c3cc4c(s3)CN(C3CCCC3)C4)CC2)cc1	-10%
O=CN1C(=O)CC/C1=C\c1ccc2c(c1)OCO2	-4%
CCOc1cccc(C(=O)Nc2ccc(S(=O)(=O)N(Cc3ccccc3)c3ccccc3)cc2)c1	-12%
COc1ccc(S(=O)(=O)N2CCN(S(=O)(=O)c3ccc(OC)cc3)CC2)cc1	1%
O=C1CC2(CCN(C(=O)C3CCCN3C(=O)c3ccc(Cl)nc3)CC2)Oc2ccccc2N1 (centres undefined)	-6%
Cc1cccc(NC(=O)N[C@H]2CN(C)c3ccccc3C(c3ccccc3)=N2)c1	?	nsP2 cell sec=40%;NSP2 full ctr=?;Furin counter=-9%;NS23 peptide cs=?;Papain cs=-10%;nsP2pro confirm=?;HCV NS3 counter=i
Cc1noc(-c2ccc(-c3ccc(CC(=O)O)cc3)cc2)c1NC(=O)O[C@H](C)c1ccccc1	26%
CCOc1ccc(CCNC(=O)C2COc3ccccc3O2)cc1OCC (centres undefined)	-9%
Cc1cc(C)nc(NC(=S)N2CCN(C3=Nc4ccccc4Oc4ccccc43)CC2)c1	-9%
Cc1nn(-c2ccccn2)c(C)c1[C@@H]1C=C[C@@H](NC(=O)CCC(=O)O)C1	3%[39.2 µM]
COc1ccc(-c2csc(NC(=O)c3ccncc3NS(=O)(=O)c3ccc(C)cc3)n2)cc1	i
O=S(=O)(c1ccccc1)N1CC(Oc2ccc(-c3noc(C4CC4)n3)cc2)C1	-3%
CC1CCc2c(cc(Br)c(F)c2Br)N1C=O (centres undefined)	?	nsP2 cell sec=-27%;NSP2 full ctr=?;Furin counter=3%;NS23 peptide cs=?;Papain cs=-9%;nsP2pro confirm=?;HCV NS3 counter=?
